The values that follow come from ChEMBL document CHEMBL4513216, “Probing the Open Global Health Chemical Diversity Library for Multistage-Active Starting Points for Next-Generation Antimalarials” (ACS Infect Dis, 2020).

Out of some 69,000 compounds screened, about 8,600 (12%) showed an effect of 50% or more. The entries come from a sample that favours strong results as a whole.

This assay concerns Plasmodium berghei. The assay is described as follows: Screen against P. berghei liver stage (PbLuc), transformed with Luciferase, at 10uM. The class given is functional, HepG2. Conditions: tested at 10 uM.
For `COc1ccc2c(c1)nc1n2[C@@H](CNC(=O)c2ccccn2)COC1`, the INHIBITION was 7.53%.

Consider `CCn1nc(C)c(CCNC(=O)C2CCCN(C(=O)COC)C2)c1C` (configuration not stated), for which the INHIBITION came out at -13.6%.

As to `NC(=O)CN(C(=O)c1cccc(C(F)(F)F)c1)C1CCCC1`, the INHIBITION is reported as -52.4%.

With `NC(=O)COc1ccc(CNCc2ccc(F)c(F)c2)cc1`, the INHIBITION is -33.2%.

For `O=C(NCC(=O)N1CCCC1Cc1cccc(F)c1)c1ccccn1` (configuration not stated), the INHIBITION is recorded as -6.51%.

For the compound `CC(C)c1nc2n(n1)CC(Nc1ncnc3c1CCC3)CC2` (configuration not stated), the INHIBITION is on record as 48%.

Take `Cc1ccc(N2CCC(CCN3CCCC3=O)CC2)nn1`: the INHIBITION is on record as 27.7%.

For `CN(C)CCN1CCCC12CCN(C(=O)c1cnccn1)CC2`, the INHIBITION turned out to be 24.9%.

Regarding `CNc1ncccc1C(=O)N1CCN(Cc2ccc(C)cc2)C(=O)C1C` (configuration not stated), the INHIBITION is -11.5%.

For the compound `COCCN(C)C1COC2(CCN(Cc3ccccn3)CC2)C1` (configuration not stated), the INHIBITION came to 25.2%.

For the compound `CCNc1c(NC(=O)C2CC2)c(=O)oc2ccccc12`, the INHIBITION is -21.9%.

In the case of `COc1ncccc1CNC(=O)NCCNS(C)(=O)=O`, the INHIBITION came to -9.37%.

Consider `COC1COC2(CCN(Cc3ccccc3Cl)CC2)C1` (configuration not stated), for which the INHIBITION stood at -40.3%.

In the case of `CNc1nccc(-c2cn(C)nc2C)n1`, the INHIBITION turned out to be 29.4%.

Take `CCC(CC)CN1CCN(CC(=O)Nc2ccc3nsnc3c2)CC1`: the INHIBITION is reported as 8.99%.

For `COCC1c2c(cnn2C)CCN1C(=O)c1cc(C)on1` (configuration not stated), the INHIBITION was 38.5%.

For `COc1c(CNC2CCCc3ccccc32)c(C)nn1C` (configuration not stated), the INHIBITION is 37.9%.

Consider `CN(C)Cc1csc(-c2nccn2CCc2cccnc2)c1`, for which the INHIBITION is reported as 59.1%.

Consider `COCCN1C(=O)[C@@H]2CC[C@H]1CN(c1ncccn1)C2`, for which the INHIBITION stood at -33.4%.

Take `CSCc1ccc(C(=O)NCCCNc2ccc(C(F)(F)F)cn2)cc1`: the INHIBITION is reported as 60.95%.

As to `Nc1cc(CCC2CN(Cc3ccc4cc[nH]c4c3)CCO2)ccn1` (configuration not stated), the INHIBITION is recorded as 78.2%.

As to `Cc1cccc(CN2CCc3c(COCC(=O)N(C)C)nn(C)c3C2)n1`, the INHIBITION was 76.2%.

As for `CNc1ccc(CC2CCCN(C(=O)c3cnco3)C2)nn1` (configuration not stated), the INHIBITION is recorded as 1.11%.

In the case of `Cc1cnn(CCNCC(O)COc2c(Cl)cccc2Cl)c1` (configuration not stated), the INHIBITION came out at -32%.

Consider `Cc1cc(C)c2nc(C)c(C(=O)N3CCC(N4CCCC4)CC3)cc2c1`, for which the INHIBITION is reported as 31%.

Take `CCOC[C@@H]1CC[C@H]2[C@H](CCN2S(=O)(=O)c2ccc(F)cc2)O1`: the INHIBITION is given as -17.1%.

Turning to `CCNc1cc2c(nn1)CCN(C(=O)c1cc3cc(C)ccc3o1)C2`, the INHIBITION is 68.8%.

For `O=C(c1cnccn1)N1CCN2C[C@H](OCc3ccccc3F)C[C@H]2C1`, the INHIBITION was determined as 59.8%.

For `O=C(c1ccc[nH]1)N1CCOCC12CCCC2`, the INHIBITION is on record as 40.9%.

In the case of `CCSCCC(C)N(C)C(=O)c1cc(C)no1` (configuration not stated), the INHIBITION is 55.2%.

Turning to `COCC1CCN(c2nc(C(C)(C)C)nc3c2cnn3C)C1` (configuration not stated), the INHIBITION is given as 50.1%.

For `COc1cc2cc3c(nc2cc1OC)OCCN(Cc1ccco1)C3`, the INHIBITION worked out at 16.5%.

With `CN1CCN(Cc2ccc(Cl)cc2)CC1C(=O)O` (configuration not stated), the INHIBITION is recorded as 17%.

Regarding `O=C(C1CC=CC1)N1CCc2c(COCc3ccncc3)cncc2C1`, the INHIBITION stood at 6.8%.

In the case of `COc1cc(C)ccc1OCc1nc(C(=O)N2CCCC2)co1`, the INHIBITION is 37.8%.

With `COCC(=O)N1CCC(c2cc3ncccc3c(O)n2)CC1`, the INHIBITION is -27.4%.

On to `O=C(CC1CC1)N1Cc2nccn2CC(COc2cccnc2)C1` (configuration not stated), for which the INHIBITION turned out to be 13.5%.

On to `Cc1[nH]c(=O)[nH]c(=O)c1CN1CCCC(CCc2ccc(F)cc2F)C1` (configuration not stated), for which the INHIBITION was -13.5%.

Turning to `CNC(=O)CN1CC[C@H]2CN(C(=O)c3ccccc3C)C[C@H]2C1`, the INHIBITION is -28%.

Consider `CN1CCC2(C=C(C(=O)N3CCCC3)c3ccccc32)CC1`, for which the INHIBITION came to 26.4%.

In the case of `COCCN1CCc2c(cnc(-c3ccccc3)c2C(=O)O)C1`, the INHIBITION was 36.4%.

`Cc1csc(N2CCCN(C(=O)C3(C#N)CCCC3)CC2)n1`: the INHIBITION stood at -33.32%.

In the case of `CNC(=O)c1cccnc1NCc1ccc(Cn2cccn2)cc1`, the INHIBITION was 21.9%.

Regarding `CC1N(c2cnn(C)c2)C(=O)COC12CCN(CC1CC1)CC2` (configuration not stated), the INHIBITION is -5.25%.

`CC(O)CN(Cc1cccc(C(N)=O)c1)c1ccccc1` (configuration not stated): the INHIBITION is given as 28.9%.

`N#CC1(C(=O)N2CCCN(c3nccs3)CC2)CCCCC1`: the INHIBITION came to 11.45%.

In the case of `CC(C)C(=O)NS(=O)(=O)c1ccc(F)c(C(F)(F)F)c1`, the INHIBITION is recorded as 0.825%.

As to `Cc1cc2c(=O)n3c(nc2s1)CCN(C(=O)c1scnc1C)CC3`, the INHIBITION is listed as 40.9%.

For the compound `CCc1noc(CN(CC)Cc2cc3ccc(F)cc3[nH]c2=O)n1`, the INHIBITION was -52.7%.

Take `CN(CCO)CC1COCCN1C(=O)C1CCCCC1` (configuration not stated): the INHIBITION is 40.7%.

Turning to `O=C(C1CCCC1)N1C[C@@H]2CCN(c3cccnc3)C[C@@H]2C1`, the INHIBITION is 54.4%.

As to `CCOC(=O)Cn1c(=O)c(OCC)nc2cnccc21`, the INHIBITION stood at 42.6%.
